Screening data from PubChem.
Rows were chosen to be rich in hits. Some 2.9% of all compounds tested hit in one or more screens of this group.
ADAM10 inh = human ADAM10 inhibitors, primary screen, biochemical, QFRET, HTS | recombinant ADAM10, EDANS/DABCYL FRET peptide cleavage, 3 h | inhibition, % at 7 µM | actives 0.62% (n = 370,000) | Disintegrin and metalloproteinase domain-containing protein 10 (Homo sapiens), O14672;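 active means inhibition above a per-campaign cutoff equal to the mean of compounds falling between control-based bounds plus 3 SD, cut at about 20% in these data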;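 further: 0% = DMSO wells while the 100% control is not disclosed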
PLC-gamma1 inh = PLC-gamma1 enzyme inhibitors, primary screen, biochemical, fluorescence, purified enzyme; 1-phosphatidylinositol 4,5-bisphosphate phosphodiesterase gamma-1 (Homo sapiens), P19174; fluorogenic substrate; inhibition, % at 12.2 µM; actives 0.84% (n = 370,000); AID 720700, 2013; in the data active means inhibition above about 9.5%
proKLK7 act = proKLK7 zymogen activators, primary screen, biochemical, fluorescence intensity; Kallikrein-7 (Homo sapiens), P49862; purified proKLK7, EDANS-DABCYL substrate fluorescence; 100% is mature enzyme control, 0% vehicle; activation, % at 7 µM; actives 0.9% (n = 370,000);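 active means activation above the mean of all tested compounds plus 3 SD, computed per campaign excluding outliers beyond control limits, cut at about 13% in these data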
PLCb3 inh = human PLC-beta3 inhibitors, primary screen, biochemical, fluorescence | 1-phosphatidylinositol 4,5-bisphosphate phosphodiesterase beta-3 (Homo sapiens), Q01970 | Purified PLC-beta3, fluorogenic substrate | inhibition, % at 12.2 µM | actives 0.18% (n = 370,000) | AID 720704, 2013;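 further: 0% = median of compound wells on plate and 100% = full blocker control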
ADAM17 inh = ADAM17 inhibitors, primary screen, biochemical, QFRET. AID 720648, 2013. inhibition, % at 6.95 µM. recombinant ADAM17, EDANS/DABCYL FRET peptide cleavage. Disintegrin and metalloproteinase domain-containing protein 17 (Homo sapiens), P78536. actives 0.83% (n = 370,000);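 active means inhibition above the mean of compounds lying between control limits plus 3 SD, set per campaign, cut at about 8.5% in these data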;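 further: 0% = DMSO-only wells as the low control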
PLCg1 ctr = PLC-gamma1 enzyme inhibitors, counter-screen for PLC-beta3 inhibitor project, biochemical, fluorescence; shares compounds with PLC-gamma1 inh; purified PLC-gamma1, fluorogenic substrate; inhibition, % at 12.3 µM; actives 3.1% (n = 3,300); in the data active means inhibition above about 9.5%
PLCbeta3 conf = PLC-beta3 inhibitor confirmation, biochemical, fluorescence, purified enzyme; inhibition, % at 12.3 µM; fluorogenic substrate fluorescence; AID 743261, 2014; shares compounds with PLC-gamma1 inh; actives 1% (n = 3,300)
Active calls of the source: *; x = no result shown. Unless noted, no stated cut-off is given here; in the data, active means inhibition above about 11%; inactive means the rest.

SMILES	ADAM10 inh	PLC-gamma1 inh	proKLK7 act	PLCb3 inh	ADAM17 inh	PLCg1 ctr	PLCbeta3 conf
C[C@@H]1CN([C@@H](C)CO)C(=O)c2cc(NC(=O)c3ccccc3)ccc2O[C@@H](C)CCCCO[C@@H]1CN(C)Cc1ccc(C(F)(F)F)cc1	6	0	0	-10	1	x	x
CCN(CC(=O)Nc1ccc(OC)cc1)CC(=O)Nc1ccc(Br)cc1F	6	0	1	-3	0	x	x
O=C(NC(NC(=S)Nc1ccc(Cl)cc1)C(Cl)(Cl)Cl)c1ccco1 (stereo not drawn)	5	1	0	1	3	x	x
CCOC(=O)CC[C@@H]1CC[C@]2(CCCN(Cc3nccn3C)C2)O1	1	0	0	-1	-1	x	x
CC(=O)Nc1ccc(NC(=O)C/C(C)=N/NC(=O)c2cccc3ccccc23)cc1	-4	0	0	-8	-2	x	x
COc1ccccc1CC(NC(C)=O)C(=O)NC1CCN(C(=O)Nc2ccc(F)cc2)CC1 (stereo not drawn)	-21	11*	-1	-9	-4	-5	-1
Cc1cc(C(=O)NNC(=S)NCC2CCCO2)cs1 (stereo not drawn)	4	3	0	5	-4	x	x
CC(COc1ccc(Br)cc1)CN1CCC(C(O)(c2ccccc2)c2ccccc2)CC1 (stereo not drawn)	-1	2	0	-2	6	x	x
Cc1ccc(S(=O)(=O)C[C@@H]2OC[C@H](Cc3ccccc3)N2S(=O)(=O)c2ccc(C)cc2)cc1	-2	2	1	0	0	x	x
Cc1cccc(CCNC(=O)CCS(=O)(=O)c2ccc(Br)cc2)c1	11	2	0	4	0	x	x
COc1ccccc1-c1cnnc(N/N=C/c2ccc(-c3cccc(Br)c3)o2)n1	-1	12*	0	1	-2	8	5
CCOC(=O)c1cnc2c3c(noc13)CCC2	-1	1	0	-4	-1	x	x
CCn1c(C)nnc1SCC(=O)Nc1ccc2c(c1)OCCO2	1	9.9*	1	0	2	-9	1
C[C@H](CO)N1C[C@H](C)[C@H](CN(C)Cc2ccccc2)Oc2c(NC(=O)Nc3ccc(F)cc3)cccc2C1=O	12	8	0	1	3	x	x
CC(NC(=O)c1ccccc1Cl)C1COc2ccccc2O1 (stereo not drawn)	2	7	0	13*	1	1	1
COc1cc(C(=O)Nc2ccc3c(c2)C(=O)N(CCC(=O)O)C3=O)cc(OC)c1OC	7	11*	-1	5	1	9.5*	3
Cc1ccc(NC(=O)COc2ccccc2)cc1S(=O)(=O)N1CCCCCC1	12	1	1	-5	5	x	x
Cc1ccccc1NS(=O)(=O)c1cc(C(=O)NCc2ccco2)ccc1C	13	10*	0	3	6	3	2
COc1ccc(CN2C(=O)CCC2(C)c2nnnn2Cc2ccccc2)cc1 (stereo not drawn)	-1	7	0	2	-4	x	x
COc1ccc(C2c3c(-c4ccccc4)n[nH]c3C(=O)N2c2ccc(C(=O)O)cc2)cc1 (stereo not drawn)	9	11*	0	6	4	-4	-5
Cc1cc(OC[C@@H](O)CN2CCC(C(O)(c3ccccc3)c3ccccc3)CC2)ccc1Br	10	2	0	-2	7	x	x
COC[C@H]1CCCN1c1ccc2c(c1)O[C@@H](COCc1ccccc1)CN([C@H](C)c1ccccc1)S2(=O)=O	-13	10*	0	-4	-2	-3	-2
Cc1ccc([N+](=O)[O-])cc1CN1CCN(c2ncc(Cc3ccccc3)cn2)CC1	5	3	1	14*	7	-2	-3
O=C(C[C@H]1CC[C@H]2[C@@H](COC[C@@H](O)CN2C(=O)c2cnccn2)O1)NCc1ccc(Oc2ccccc2)cc1	1	2	0	11*	3	-6	0
CCOc1ccc(N(CC(=O)Nc2c(C)n(C)n(-c3ccccc3)c2=O)S(=O)(=O)c2cc(OC)ccc2OC)cc1	-12	0	0	0	-4	x	x
SMILES	ADAM10 inh	PLC-gamma1 inh	proKLK7 act	PLCb3 inh	ADAM17 inh	PLCg1 ctr	PLCbeta3 conf
Cc1nc(SCC(=O)Nc2cc(S(=O)(=O)N3CCOCC3)ccc2Cl)nc(C)c1C	-3	11*	-1	-1	-2	-3	1
CCOc1ccc(S(=O)(=O)N2CCC(C(=O)N3CCCC3)CC2)cc1C	-5	11*	-1	3	-4	3	2
Cc1sc2ncn(CC(=O)NCCCN3CCC(C)CC3)c(=O)c2c1S(=O)(=O)N1CCC(C)CC1	13	6	0	-3	1	x	x
O=C(NCCc1ccccc1)c1c[nH]c2ccccc2c1=O	-1	9	0	11*	2	-3	-2
COc1ccc(NS(=O)(=O)c2ccc(S(=O)(=O)N3CCCC3)cc2)cc1Cl	-1	15*	-1	2	3	3	1
Cc1noc(C)c1COc1ccccc1C(=O)NNC(=O)c1ccccc1	5	11*	0	9	4	-1	1
O=C(C[C@@H]1C/C=C\C[C@H](Cc2ccc(F)cc2)C(=O)OC[C@H]2CCCN2C1=O)NCCO	5	10*	1	3	3	-8	-2
CC(Oc1ccccc1)C(=O)Nc1cccc(NC(=O)c2ccco2)c1 (stereo not drawn)	11	11*	0	6	7	-5	-1
CCN1C(=O)c2cccc3c(Cl)ccc1c23	-13	-160	1	-202	-3	x	x
COc1cccc(/C=C/C(=O)N2CCN(S(=O)(=O)c3ccccc3)CC2)c1	-69	-20	1	-40	-13	x	x
CC(C)CN1C(=O)[C@]2(CC(=O)N(C)C2c2ccccc2)c2cc(-n3cc(CCCC#N)nn3)ccc21 (stereo partly drawn)	-7	0	0	0	0	x	x
COc1cccc(C(O)c2nc(-c3cccc(C(F)(F)F)c3)cs2)c1 (stereo not drawn)	19	-3	0	-3	5	x	x
CCOc1ccc(OCCCC(=O)NNC(=O)c2ccncc2)cc1	3	15*	0	7	7	8	2
COc1cccc(CNCc2ccccn2)c1OC	4	3	0	14*	4	-6	-4
O=C(NCC(c1ccccc1)c1ccccc1)[C@H](Cc1c[nH]c2ccccc12)NC1(C(=O)NC2CCCCC2)CCCCCC1	-8	2	x	0	-5	x	x
C[C@H]1COc2cc(N3CCCC3)ccc2S(=O)(=O)N1C	-4	1	0	-2	-4	x	x
Cc1ccc(-c2c[n+](CC(=O)Nc3ccccc3C)c3n2CCC3)cc1	-7	9.8*	1	-5	-7	-1	2
